{
  "source": "ChEMBL document CHEMBL3988442",
  "about": "“University of Dundee, Small-Polar-MMV Screening Library” (2021)",
  "data": [
    {"biological_target": "Shiga toxin 2 (Escherichia coli O157:H7) (UniProt P09385+P09386)", "assay": "E. coli 0.157:H7 Shiga Toxin SOP - stx2 screening assay", "assay_type": "functional", "parameters": "scale not given: direction of the effect not stated beside the values", "conditions": "30 µM", "units": {"Percent Effect": "%"}, "values": [
      {"compound": "CNC(=O)[C@@]12CCO[C@@H]1CCN(S(=O)(=O)c1cccnc1)C2", "Percent Effect": 7.61},
      {"compound": "Cc1ccc(C(=O)N2CCCC2c2nnc3n2CCCCC3)o1", "note": "(stereo not given)", "Percent Effect": -7.29},
      {"compound": "CC(NC(=O)CCC(=O)c1cccs1)c1nnc2n1CCCCC2", "note": "(stereo not given)", "Percent Effect": 18.5},
      {"compound": "COC[C@@]12CC[C@@H](N3CCOCC3)C[C@H]1CCN(c1ncccn1)C2", "Percent Effect": 17.6},
      {"compound": "CC(C)C(NC(=O)NCC1(CO)CC1)c1nnc2n1CCC2", "note": "(stereo not given)", "Percent Effect": 19.7},
      {"compound": "COc1cc(NC(=O)c2cc(C)sc2C)c(C(=O)N(C)C)cc1OC", "Percent Effect": -44.2},
      {"compound": "CSCC(=O)N1CCCN(c2ccccc2C)CC1", "Percent Effect": -18.5},
      {"compound": "CCn1c(C)nnc1CN(C)C1CCN(CCn2cccn2)C1", "note": "(stereo not given)", "Percent Effect": 12.1},
      {"compound": "Cn1ccnc1CC1CCCN(C(=O)Nc2cccn(C)c2=O)C1", "note": "(stereo not given)", "Percent Effect": -3.01},
      {"compound": "CC(C)(C)NC(=O)NC(=O)CNC(C)(C)c1ccc2c(c1)OCCO2", "Percent Effect": 41.7},
      {"compound": "CC(c1cccnc1)N(C)Cc1csc(-c2ccccn2)n1", "note": "(stereo not given)", "Percent Effect": -14.1},
      {"compound": "CN(C)C(=O)[C@@H]1C[C@@H]2CCN(Cc3nccs3)C[C@@H]2O1", "Percent Effect": 2.36},
      {"compound": "CC(=O)Nc1nc(C(=O)NC(C)c2ccc(F)cc2)cs1", "note": "(stereo not given)", "Percent Effect": 26.2},
      {"compound": "O=C(COCC1CC1)N1CCCC(n2ccnc2)C1", "note": "(stereo not given)", "Percent Effect": -26.2},
      {"compound": "Cn1cccc1C(=O)N1CCN(CC2CC2)c2ncccc2C1", "Percent Effect": -11.1},
      {"compound": "Cc1cc(C)n(-c2cncc(NCCNC(=O)C(C)C)n2)n1", "Percent Effect": 2.01},
      {"compound": "CC(=O)NCC(=O)N1CCn2cc(CN3CCN(C)CC3)nc2C1", "Percent Effect": -27.6},
      {"compound": "Cc1nn(C)c(C)c1CNC1CCOc2ccccc21", "note": "(stereo not given)", "Percent Effect": 8.07},
      {"compound": "CC(=O)N(C)c1nc(CN2CCOC(Cn3cc(C)cn3)C2)cs1", "note": "(stereo not given)", "Percent Effect": -9.15},
      {"compound": "CN(C)C(=O)C1CCCN1CCCNC(=O)c1ccccc1F", "note": "(stereo not given)", "Percent Effect": -18.5},
      {"compound": "CNS(=O)(=O)Cc1ccc(CNc2cncc(-n3cccn3)n2)cc1", "Percent Effect": -15.6},
      {"compound": "CC(C)c1nnc2n1CCN(C(=O)CN1CCc3sccc3C1)C2", "Percent Effect": -16.2},
      {"compound": "Cc1csc(N2CCN(CC(=O)Nc3c(C)n[nH]c3C)CC2C)n1", "note": "(stereo not given)", "Percent Effect": 17.4},
      {"compound": "CN(Cc1ncc(C(C)(C)C)o1)C1CCCN(c2cccnn2)C1", "note": "(stereo not given)", "Percent Effect": -9.94},
      {"compound": "N#Cc1ccnc(N2CCN(CC(O)c3cccc(F)c3)CC2)c1", "note": "(stereo not given)", "Percent Effect": 5.66},
      {"compound": "O=C(NCCCn1ccnc1)N1CCN(c2cccs2)CC1", "Percent Effect": -102},
      {"compound": "Cc1nc(C)c(CC(=O)Nc2nnc(C)s2)c(=O)[nH]1", "Percent Effect": 19},
      {"compound": "Cc1nnc(N2CCCC3(CN(Cc4ccc(C)s4)CCO3)C2)o1", "note": "(stereo not given)", "Percent Effect": -45.3},
      {"compound": "CCOC(C)c1nc(CN2CCC(CNC(C)=O)CC2)cs1", "note": "(stereo not given)", "Percent Effect": 3.11},
      {"compound": "CC(=O)N1CC(=O)N(c2cnn(C)c2)CC12CCN(CC1CC1)C2", "note": "(stereo not given)", "Percent Effect": -23.2},
      {"compound": "COCCC(=O)N1CC2(CCN(Cc3ccoc3)C2)C1", "Percent Effect": -19.5},
      {"compound": "COCC(=O)N1CCCC1c1ccnc(Nc2cnccn2)n1", "note": "(stereo not given)", "Percent Effect": 1.15},
      {"compound": "CC1COCCN1Cc1nc(-c2cccc(Br)c2)no1", "note": "(stereo not given)", "Percent Effect": 32},
      {"compound": "Cc1cnn(CC2CCCN2C(=O)CCCc2nc(C)no2)c1", "note": "(stereo not given)", "Percent Effect": -14.7},
      {"compound": "c1cnc(N2CCOCC3(CCCN(CC4CC4)C3)C2)cn1", "note": "(stereo not given)", "Percent Effect": -8.06},
      {"compound": "c1cnnc(N2CCCC2CNCc2cc[nH]n2)c1", "note": "(stereo not given)", "Percent Effect": -20},
      {"compound": "CCc1cc(C)c(C(=O)N2CCCC2CC(=O)c2cnn(C)c2)o1", "note": "(stereo not given)", "Percent Effect": 19.9},
      {"compound": "CN(CCCNC(=O)N1CCCC1c1ccsc1)c1ccccn1", "note": "(stereo not given)", "Percent Effect": -79.8},
      {"compound": "Cc1nc(C)n(C2CCCN(C(=O)c3ccc(F)cc3F)C2)n1", "note": "(stereo not given)", "Percent Effect": 1.49},
      {"compound": "O=C(CN1CCOC(Cn2cccn2)C1)Nc1nccs1", "note": "(stereo not given)", "Percent Effect": -17.3}
    ]}
  ]
}
